Experimental data reported in the supplement of paper PMC13380429.

Key:
[1] = system: Vero E6 infected with SARS-CoV-2; assay: morphology score (similarity to uninfected cells); higher = more like uninfected cells; conditions: 24 h
[2] = system: Vero E6 infected with SARS-CoV-2; assay: SARS-CoV-2 infection rate relative to infected DMSO; higher = more infection, active = 60 or less; conditions: 24 h

Row | Structure (SMILES) | morphology score [1] | SARS-CoV-2 infection rate [2]
1 | CNC(=O)c1cc(Oc2ccc(NC(=O)Nc3ccc(Cl)c(C(F)(F)F)c3)c(F)c2)ccn1 [regorafenib] (0.833333 µM) | 0.0372 | 110% (inactive)
2 | COc1cc(N)c(Cl)cc1C(=O)OCCN1CCCCC1 (10 µM) | 0.128 | 110% (inactive)
3 | N=C(NCCCCCCNC(=N)NC(=N)Nc1ccc(Cl)cc1)NC(=N)Nc1ccc(Cl)cc1 [chlorhexidine] (0.833333 µM) | 0.277 | 58% (active)
4 | N#C/C(=C1/SCC(c2ccccc2Cl)S1)n1ccnc1 (configuration not stated) [lanoconazole] (10 µM) | 0.0956 | 99.5% (inactive)
5 | CS(=O)(=O)Nc1ccc(Cc2noc(-c3ccc4[nH]cc(CCN)c4c3)n2)cc1 (10 µM) | 0.141 | 103% (inactive)
6 | CC[C@@](C)(Nc1ccnc(-c2c[nH]c3ncccc23)n1)C(=O)NCC(F)(F)F [decernotinib] (10 µM) | 0.178 | 108% (inactive)
7 | Cc1cc(/C=C2\SC(=O)N(c3ccccc3)C2=O)c(C)n1-c1cccnc1 (10 µM) | -0.171 | 102% (inactive)
8 | CCCCCCCCCCCCCCCC(=O)OC(C)C [isopropyl-palmitate] (10 µM) | 0.286 | 77% (inactive)
9 | Nc1c(CC(=O)O)cccc1C(=O)c1ccc(Br)cc1 [bromfenac] (10 µM) | -0.048 | 104% (inactive)
10 | Cn1cc(C(F)(F)F)nc1-c1ccc(OCC(O)CNCCOc2ccc(O)c(C(N)=O)c2)cc1 (configuration not stated) (10 µM) | -0.123 | 112% (inactive)
11 | COc1cc2ncnc(Nc3ccc(Oc4ccccc4)cc3)c2cc1OC [SRC-kinase-inhibitor-I] (0.833333 µM) | 0.0162 | 110% (inactive)
